This is an account of results in PubChem BioAssay (EPA / NIEHS).

By AC50 is commonly meant the midpoint of the concentration-response curve, whichever way the signal moves.

Some compounds were tested as several samples or in several runs, with calls that do not always agree. Active and inactive are the calls of the source. The calls were made as follows: active = hit-call score of the fitted dose curve at least 0.9, where 1 is the maximum; inactive = score below 0.9.

Read-out in test [1]: TIMP metallopeptidase inhibitor 2 (TIMP2), TIMP2 (gene 7077)
Briefly: BSK_KF3CT_TIMP2: BioMAP Diversity Plus: KF3CT Assay for TIMP metallopeptidase inhibitor 2 (TIMP2) Biomarker Activity (AID 2283071). The note with it: primary human keratinocytes with fibroblasts; actives raise or lower the signal. In a few lines:
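Chemicals were dosed onto human skin primary co-cultures of keratinocytes and foreskin fibroblasts, and TIMP-2 was measured by ELISA after 24 hours. Activity in either direction was fitted relative to DMSO.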

Read-out in test [2]: C-C motif chemokine 2 (Homo sapiens) (UniProt P13500)
Briefly: BSK_KF3CT_MCP1: BioMAP Diversity Plus: KF3CT Assay for Monocyte Chemoattractant Protein 1 (MCP1/CCL2) Biomarker Activity (AID 2283073). The note with it: primary human keratinocytes with fibroblasts; actives raise or lower the signal. In a few lines:
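ELISA read-out of MCP-1, 24 h post-dose, in primary human skin keratinocytes co-cultured with fibroblasts. Parallel SRB staining monitors cytotoxicity; changes fitted both directions relative to DMSO.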

Read-out in test [3]: Matrix Metallopeptidase 9 (MMP9), MMP9 (gene 4318)
The test is described as follows: BSK_KF3CT_MMP9: BioMAP Diversity Plus: KF3CT Assay for Matrix Metallopeptidase 9 (MMP9) Biomarker Activity (AID 2283074). The note with it: primary human keratinocytes with fibroblasts; actives raise or lower the signal. In a few lines:
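ELISA read-out of MMP-9 at 24 h post-dosing in a co-culture of human skin keratinocytes and foreskin fibroblasts. Gain or loss of signal was fitted in both directions against DMSO.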

Read-out in test [4]: urokinase plasminogen activator (uPA), PLAU (gene 5328)
The test is described as follows: BSK_KF3CT_uPA: BioMAP Diversity Plus: KF3CT Assay for urokinase plasminogen activator (uPA) Biomarker Activity (AID 2283075). The note with it: primary human keratinocytes with fibroblasts; actives raise or lower the signal. The essentials:
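Skin co-culture (keratinocytes + foreskin fibroblasts), human primary; 24 h post-dose; uPA by ELISA; gain/loss fit vs DMSO baseline.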

Read-out in test [5]: CD40, CD40 (gene 958)
The test is described as follows: BSK_LPS_CD40: BioMAP Diversity Plus: LPS Assay for CD40 Biomarker Activity (AID 2283076). Conditions: primary human HUVEC with PBMC; actives raise or lower the signal. In a few lines:
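In the LPS system of human endothelial cells with peripheral blood mononuclear cells, CD40 levels were read by ELISA 24 h post-treatment. Signal changes in either direction were fitted against the DMSO baseline, with parallel SRB protein staining.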

Read-out in test [6]: E-selectin (Homo sapiens) (UniProt P16581)
Briefly: BSK_LPS_Eselectin: BioMAP Diversity Plus: LPS Assay for Eselectin Biomarker Activity (AID 2283077). Conditions: primary human HUVEC with PBMC; actives raise or lower the signal. In a few lines:
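E-selectin ELISA on LPS-stimulated endothelial cell/PBMC co-cultures, read 24 h post-treatment; gains and losses fitted against DMSO. Parallel SRB staining (0.1% SRB after 10% TCA fixation, 560 nm) flags overt cytotoxicity.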

Read-out in test [7]: Interleukin-8 (IL8), CXCL8 (gene 3576)
The test is described as follows: BSK_LPS_IL8: BioMAP Diversity Plus: LPS Assay for Interleukin-8 (IL8) Biomarker Activity (AID 2283078). The note with it: primary human HUVEC with PBMC; actives raise or lower the signal. In a few lines:
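ELISA read-out of IL-8 after 24 h chemical treatment of LPS-activated endothelial/PBMC human primary co-cultures. Changes either up or down relative to DMSO; overt cytotoxicity checked by sulforhodamine B staining in parallel wells.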

Test [8] can be described thus: BSK_LPS_SRB: Viability Assessment in the BioMAP Diversity Plus: LPS Assay (AID 2283079).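 Also: total protein by sulforhodamine B absorbance as a cytotoxicity measure; measured one day after compound addition.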 The note with it: primary human HUVEC with PBMC. The essentials:
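SRB viability endpoint: cells fixed with 10% TCA, stained with 0.1% SRB, read at 560 nm, 24 h post-dose. HUVEC/PBMC co-culture; signal change in either direction scored relative to DMSO.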

Read-out in test [9]: Interleukin-1 alpha (IL1a), IL1A (gene 3552)
The test is described as follows: BSK_LPS_IL1a: BioMAP Diversity Plus: LPS Assay for Interleukin-1 alpha (IL1a) Biomarker Activity (AID 2283080). Conditions: primary human HUVEC with PBMC; actives raise or lower the signal. In a few lines: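 Readout is IL-1a level by ELISA, 24 h post-dose, fitted as gain or loss relative to DMSO. System: LPS-activated human primary co-culture of vascular endothelium and peripheral blood mononuclear cells, with parallel SRB total-protein cytotoxicity.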

Read-out in test [10]: Monocyte Chemoattractant Protein-1 (MCP1), CCL2 (gene 6347)
The test is described as follows: BSK_LPS_MCP1: BioMAP Diversity Plus: LPS Assay for Monocyte Chemoattractant Protein-1 (MCP1) Biomarker Activity (AID 2283081). The note with it: primary human HUVEC with PBMC; actives raise or lower the signal. In a few lines:
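Secreted MCP-1 read by ELISA at 24 h post-dosing in an LPS-activated co-culture of endothelial cells with peripheral blood mononuclear cells. Fits run in both directions, DMSO as baseline; parallel SRB staining tracks overt cytotoxicity.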

Test [11] is described as follows: BSK_LPS_PGE2: BioMAP Diversity Plus: LPS Assay for Prostaglandin E2 (PGE2) Biomarker Activity (AID 2283082). Conditions: primary human HUVEC with PBMC; actives raise or lower the signal. In a few lines: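 Compounds were added to the LPS co-culture of endothelium and PBMC, and PGE2 was measured by ELISA after 24 h. Responses in either direction were fitted with DMSO as baseline.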

Read-out in test [12]: Tissue Factor, F3 (gene 2152)
The test is described as follows: BSK_LPS_TissueFactor: BioMAP Diversity Plus: LPS Assay for Tissue Factor Biomarker Activity (AID 2283084). Conditions: primary human HUVEC with PBMC; actives raise or lower the signal. In a few lines:
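Compound was added to an endothelial cell/PBMC co-culture, and after 24 h tissue factor (CD142) was read by ELISA. Gain or loss of signal was fitted against a DMSO baseline, and parallel SRB staining (560 nm) tracked overt cytotoxicity.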

Read-out in test [13]: Tumor necrosis factor (Homo sapiens) (UniProt P01375)
Briefly: BSK_LPS_TNFa: BioMAP Diversity Plus: LPS Assay for Tumour Necrosis Factor alpha (TNFa) Biomarker Activity (AID 2283085). The note with it: primary human HUVEC with PBMC; actives raise or lower the signal. In a few lines:
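Cells (umbilical vein endothelium plus peripheral blood mononuclear cells) were dosed with chemical, incubated 24 h, then TNFa was quantified by ELISA; values derive from bidirectional fitting with DMSO as baseline.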

Read-out in test [14]: Vascular cell adhesion molecule 1 (VCAM1), VCAM1 (gene 7412)
Briefly: BSK_LPS_VCAM1: BioMAP Diversity Plus: LPS Assay for Vascular cell adhesion molecule 1 (VCAM1) Biomarker Activity (AID 2283086). Conditions: primary human HUVEC with PBMC; actives raise or lower the signal. The essentials:
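Cells are dosed in an LPS-stimulated endothelial/mononuclear co-culture and, after 24 h, VCAM-1 is quantified by ELISA. Activity in either direction is fitted relative to the DMSO negative control.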

Read-out in the next test: CD38, CD38 (gene 952)
Briefly: BSK_SAg_CD38: BioMAP Diversity Plus: SAg Assay for CD38 Biomarker Activity (AID 2283087). Conditions: primary human HUVEC with PBMC; actives raise or lower the signal. The essentials: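 CD38 quantified by ELISA (fluorescence) in a superantigen-activated endothelial cell–PBMC co-culture at 24 h post-dose. Activity fitted in both directions relative to DMSO; parallel SRB and Alamar Blue cytotoxicity read-outs.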

Read-out in test [15]: CD40, CD40 (gene 958)
Briefly: BSK_SAg_CD40: BioMAP Diversity Plus: SAg Assay for CD40 Biomarker Activity (AID 2283088). The note with it: primary human HUVEC with PBMC; actives raise or lower the signal. The essentials:
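CD40 is measured by fluorescence ELISA in an endothelial/PBMC primary human co-culture at 24 h post-dose. Fitting is bidirectional, DMSO baseline. Parallel SRB staining (560 nm) flags cytotoxicity.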

Read-out in another test: CD69, CD69 (gene 969)
Briefly: BSK_SAg_CD69: BioMAP Diversity Plus: SAg Assay for CD69 Biomarker Activity (AID 2283089). The note with it: primary human HUVEC with PBMC; actives raise or lower the signal. The essentials: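 Values derive from bidirectional fitting relative to DMSO vehicle. Cells: umbilical vein endothelium plus peripheral blood mononuclear cells, treated 24 h before fluorescent ELISA for CD69.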

Read-out in test [16]: Macrophage colony-stimulating factor (MCSF), CSF1 (gene 1435)
The test is described as follows: BSK_LPS_MCSF: BioMAP Diversity Plus: LPS Assay for Macrophage colony-stimulating factor (MCSF) Biomarker Activity (AID 2283083). Conditions: primary human HUVEC with PBMC; actives raise or lower the signal. The essentials:
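Bidirectional fitting against DMSO was applied to M-CSF levels read by ELISA at 24 h post-dose. The system pairs human umbilical vein endothelium with peripheral blood mononuclear cells; parallel SRB staining tracked cytotoxicity.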

Chain of Tumor necrosis factor (Homo sapiens) (P01375 whole entry, looked up): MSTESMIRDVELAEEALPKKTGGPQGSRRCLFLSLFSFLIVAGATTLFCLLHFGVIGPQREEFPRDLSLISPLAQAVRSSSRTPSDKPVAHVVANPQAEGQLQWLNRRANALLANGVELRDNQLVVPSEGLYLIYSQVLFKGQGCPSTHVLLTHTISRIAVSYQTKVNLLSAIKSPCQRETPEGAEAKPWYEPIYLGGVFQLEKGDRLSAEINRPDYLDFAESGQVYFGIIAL
Chain of E-selectin (Homo sapiens) (P16581 whole entry, looked up): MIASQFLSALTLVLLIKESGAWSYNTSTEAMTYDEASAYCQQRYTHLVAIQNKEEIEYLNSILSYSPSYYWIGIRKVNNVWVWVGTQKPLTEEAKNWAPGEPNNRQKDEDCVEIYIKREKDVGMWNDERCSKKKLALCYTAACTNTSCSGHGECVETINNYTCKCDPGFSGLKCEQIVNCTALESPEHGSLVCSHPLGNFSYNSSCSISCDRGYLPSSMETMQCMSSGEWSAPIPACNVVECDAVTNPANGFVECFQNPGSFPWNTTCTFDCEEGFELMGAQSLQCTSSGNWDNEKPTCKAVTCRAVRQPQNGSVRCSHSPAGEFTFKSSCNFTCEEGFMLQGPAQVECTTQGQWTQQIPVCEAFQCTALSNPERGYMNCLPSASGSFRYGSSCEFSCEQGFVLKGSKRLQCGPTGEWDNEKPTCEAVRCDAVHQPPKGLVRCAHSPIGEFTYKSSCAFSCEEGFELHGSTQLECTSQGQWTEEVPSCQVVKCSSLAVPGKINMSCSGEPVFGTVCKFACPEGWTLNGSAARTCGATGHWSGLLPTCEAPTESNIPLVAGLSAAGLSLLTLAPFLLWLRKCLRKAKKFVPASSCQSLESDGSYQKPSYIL

With `OCCCC(F)(F)C(F)(F)C(F)(F)F`, the outcome in [1] was “inactive”; in [2], “inactive”; in test [3] it was “inactive”; in test [4], “inactive”; in the test with CD40, CD40 (gene 958) [5], “inactive”; in [6], “inactive”. In addition, the result in [7], in test [8], in [9], in [10], in [11] and in test [12] was inactive. The outcome in test [13] is “inactive”; in test [14], “inactive”; in the test with CD38, CD38 (gene 952) it was “inactive”; with CD40, CD40 (gene 958) [15] it was “inactive”; with CD69, CD69 (gene 969), “inactive”.
For `C=CC(F)(F)C(F)(F)C(F)(F)C(F)(F)C(F)(F)C(F)(F)C(F)(F)C(F)(F)F`, the outcome was “inactive” in [1]; “inactive” in test [2]; “inactive” in test [3]; “inactive” in test [4]; “inactive” with CD40, CD40 (gene 958) [5]; “inactive” in test [6]. Further, the outcome in test [7], in test [8], in [9], in test [10], in test [11] and in test [12] was inactive. In addition, the outcome in [13] is “inactive”; in [14] it was “inactive”; with CD38, CD38 (gene 952) it was “inactive”; in the test with CD40, CD40 (gene 958) [15] it was “inactive”; with CD69, CD69 (gene 969), “inactive”.
With `FC1CC(F)(F)C(F)(F)C1(F)F` (stereo not given), the outcome was “inactive” in test [1]; “inactive” in [2]; “inactive” in test [3]; “inactive” in test [4]; “inactive” in the test with CD40, CD40 (gene 958) [5]; “inactive” in [6]. The outcome in test [7], in test [8], in test [9], in test [10], in [11] and in test [16] was inactive. Moreover, the outcome in [12] was “inactive”; in test [13], “inactive”; in [14], “inactive”; with CD38, CD38 (gene 952) it was “inactive”; in the test with CD40, CD40 (gene 958) [15] it was “inactive”; with CD69, CD69 (gene 969), “inactive”.
On to `O=S(=O)(OCC(F)F)C(F)(F)F`, for which the outcome was “inactive” in test [1]; “inactive” in [2]; “inactive” in [3]; “inactive” in test [4]; “inactive” with CD40, CD40 (gene 958) [5]; “inactive” in test [6]. Besides, the result in test [7], in test [8], in test [9], in test [10], in test [11] and in [12] was inactive. In addition, the outcome in test [13] was “inactive”; in [14] it was “inactive”; with CD38, CD38 (gene 952) it was “inactive”; with CD40, CD40 (gene 958) [15] it was “inactive”; with CD69, CD69 (gene 969), “inactive”. Moreover, the AC50 in the test with CD38, CD38 (gene 952) was 220 nM (active).
